Measured values from PubChem BioAssay (EPA / NIEHS).
Inconclusive results are not listed. Active and inactive are the calls of the source. How the source made its calls, unless noted: active means hit-call score of the fitted dose curve at least 0.9, where 1 is the maximum; inactive means score below 0.9.

Experiments:
[1] = read-out: E-selectin (Homo sapiens) (UniProt P16581); experiment: BSK_3C_Eselectin: BioMAP Diversity Plus: 3C Assay for Eselectin Biomarker Activity (AID 2283015); details: primary human endothelial cells (HUVEC); actives raise or lower the signal
In short: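 Primary human umbilical vein endothelial cells (3C system) were dosed with chemical and cell-surface E-selectin measured by ELISA 24 h later. Bidirectional curve fitting used DMSO as negative control and baseline.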

[2] = read-out: Interleukin-1 alpha (IL1a), IL1A (gene 3552); experiment: BSK_BE3C_IL1a: BioMAP Diversity Plus: BE3C Assay for Interleukin-1 alpha (IL1a) Biomarker Activity (AID 2283016); details: primary human bronchial epithelial cells; actives raise or lower the signal
In short: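 Measured in human lung primary bronchial epithelial cells: IL-1a by ELISA at 24 h after dosing, with bidirectional fitting against DMSO.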

[3] = read-out: Monocyte Chemoattractant Protein-1 (MCP1), CCL2 (gene 6347); experiment: BSK_3C_MCP1: BioMAP Diversity Plus: 3C Assay for Monocyte Chemoattractant Protein-1 (MCP1) Biomarker Activity (AID 2283017); details: primary human endothelial cells (HUVEC); actives raise or lower the signal
In short: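 Primary human umbilical vein endothelial cells (3C system) were exposed to test chemical for 24 h, after which MCP-1 was quantified by ELISA. Activity was fitted bidirectionally against DMSO as negative control and baseline.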

[4] = read-out: Monocyte Chemoattractant Protein-1 (MCP1), CCL2 (gene 6347); experiment: BSK_4H_MCP1: BioMAP Diversity Plus: 4H Assay for Monocyte Chemoattractant Protein-1 (MCP1) Biomarker Activity (AID 2283018); details: primary human endothelial cells (HUVEC); actives raise or lower the signal
In short: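 Primary human umbilical vein endothelium is exposed to chemical for 24 h before MCP-1 is assayed by ELISA. Concentration-response fitted bidirectionally relative to DMSO.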

[5] = read-out: Human Leukocyte Antigen - DR isotype (HLADR), HLA-DRA (gene 3122); experiment: BSK_3C_HLADR: BioMAP Diversity Plus: 3C Assay for Human Leukocyte Antigen - DR isotype (HLADR) Biomarker Activity (AID 2283019); details: primary human endothelial cells (HUVEC); actives raise or lower the signal
In short: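 Primary human umbilical vein endothelial cells (3C system) were dosed with compound and cell-surface HLA-DR was quantified by ELISA at 24 h. Activity was fitted bidirectionally against DMSO as negative control and baseline.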

[6] = read-out: Interleukin-8 (IL8), CXCL8 (gene 3576); experiment: BSK_3C_IL8: BioMAP Diversity Plus: 3C Assay for Interleukin-8 (IL8) Biomarker Activity (AID 2283020); details: primary human endothelial cells (HUVEC); actives raise or lower the signal
In short: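 Using DMSO-treated wells as the baseline, bidirectional curve fitting was applied to ELISA-measured IL-8 from human umbilical vein endothelial cultures sampled 24 h after compound addition.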

[7] = read-out: Monokine induced gamma interferon (MIG), CXCL9 (gene 4283); experiment: BSK_3C_MIG: BioMAP Diversity Plus: 3C Assay for Monokine induced gamma interferon (MIG) Biomarker Activity (AID 2283021); details: primary human endothelial cells (HUVEC); actives raise or lower the signal;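 on AC50: MIG protein level measured by immunoassay in the treated endothelial cultures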
In short: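 ELISA-measured MIG in dosed HUVEC 3C cultures at 24 h, analysed by bidirectional fitting with DMSO defining baseline activity.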

[8] = target: human Vitamin D Receptor (VDR), VDR (gene 7421) (UniProt P11473); experiment: ATG_VDR_TRANS: Attagene TRANS-FACTORIAL HepG2 Assay for human Vitamin D Receptor (VDR) (AID 2283022; active means hit-call score of the fitted dose curve at least 0.9, where 1 is the maximum)
human Vitamin D Receptor (VDR), VDR (gene 7421), sequence (P11473 whole entry, looked up, the tested form may be a part): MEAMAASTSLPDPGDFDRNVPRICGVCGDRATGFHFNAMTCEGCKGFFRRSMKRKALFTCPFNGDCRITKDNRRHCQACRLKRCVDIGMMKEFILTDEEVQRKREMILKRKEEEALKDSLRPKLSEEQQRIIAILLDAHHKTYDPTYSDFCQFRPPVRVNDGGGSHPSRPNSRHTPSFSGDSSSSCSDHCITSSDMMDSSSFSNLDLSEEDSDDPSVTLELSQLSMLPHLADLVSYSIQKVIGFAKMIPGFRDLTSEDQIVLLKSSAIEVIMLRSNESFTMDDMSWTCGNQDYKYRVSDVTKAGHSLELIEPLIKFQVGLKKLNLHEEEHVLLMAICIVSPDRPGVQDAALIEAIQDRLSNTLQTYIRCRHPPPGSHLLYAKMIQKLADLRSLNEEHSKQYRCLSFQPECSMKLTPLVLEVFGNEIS
In short: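 HepG2 cells were transiently transfected with multiple GAL4-UAS reporter units, so signal reflects exogenous chimeric receptor-Gal4 activity. After 24 h compound exposure, reporter mRNA was measured by RT-PCR, fluorescent labelling and capillary electrophoresis, fitted for gain of signal versus DMSO.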

[9] = BSK_3C_SRB: Viability Assessment in the BioMAP Diversity Plus: 3C Assay (AID 2283023); details: primary human endothelial cells (HUVEC);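 further: fitted both ways against DMSO so a hit may be signal rise or drop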
In short: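 Primary human umbilical vein endothelial cells in the 3C system were read 24 h after compound dosing. Total protein was stained with 0.1% sulforhodamine B after 10% TCA fixation and read at 560 nm, with bidirectional fitting against DMSO as baseline.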

[10] = read-out: Matrix Metallopeptidase 1 (MMP1), MMP1 (gene 4312); experiment: BSK_BE3C_MMP1: BioMAP Diversity Plus: BE3C Assay for Matrix Metallopeptidase 1 (MMP1) Biomarker Activity (AID 2283024); details: primary human bronchial epithelial cells; actives raise or lower the signal
In short: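 In this multiplexed primary-cell system, human bronchial epithelium received chemicals for 24 h before an ELISA for MMP1. Values reflect bidirectional fits normalised to the DMSO baseline.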

[11] = BSK_3C_Vis: BioMAP Diversity Plus: 3C Assay for Morphology Visualization (AID 2283025); details: primary human endothelial cells (HUVEC);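 further: fitted both ways so gain or loss versus DMSO counts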;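 on AC50: light microscopy image of cell morphology used as background control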
In short: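 Light-microscopy morphology readout, 24 h exposure, human primary umbilical vein endothelium; analysed relative to DMSO with bidirectional fitting.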

[12] = read-out: Pselectin, SELP (gene 6403); experiment: BSK_4H_Pselectin: BioMAP Diversity Plus: 4H Assay for Pselectin Biomarker Activity (AID 2283026); details: primary human endothelial cells (HUVEC); actives raise or lower the signal
In short: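 Bidirectional fits against DMSO gave the endpoint. Cells: primary human umbilical vein endothelium, chemical-treated for 24 h before ELISA detection of P-selectin.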

[13] = BSK_4H_SRB: Viability Assessment in the BioMAP Diversity Plus: 4H Assay (AID 2283027); details: primary human endothelial cells (HUVEC);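 further: cells exposed to compound for 24 h before staining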;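 on AC50: curves fitted both ways versus DMSO so AC50 may be loss or gain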
In short: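 HUVEC, 24 h post-dose; 10% TCA fix, 0.1% SRB stain, A560 nm. Total protein = overt cytotoxicity, parallel to biomarker read. Bidirectional fit vs DMSO baseline.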

[14] = BSK_BE3C_SRB: Viability Assessment in the BioMAP Diversity Plus: BE3C Assay (AID 2283028); details: primary human bronchial epithelial cells;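 on AC50: fitted both ways so AC50 may mark signal gain or loss versus DMSO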
In short: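 Human primary bronchial epithelial cells were exposed to test chemicals for 24 h. Total protein in parallel cultures was then measured by staining with 0.1% sulforhodamine B after 10% TCA fixation, with absorbance read at 560 nm. Activity was fitted bidirectionally against DMSO.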

[15] = read-out: Thrombomodulin, THBD (gene 7056); experiment: BSK_3C_Thrombomodulin: BioMAP Diversity Plus: 3C Assay for Thrombomodulin Biomarker Activity (AID 2283029); details: primary human endothelial cells (HUVEC); actives raise or lower the signal
In short: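 In a multiplexed primary-cell system, human umbilical vein endothelium received chemical and was assayed 24 h later for thrombomodulin by ELISA. Parallel cultures were SRB-stained (0.1% SRB after 10% TCA fixation, read at 560 nm) to flag cytotoxicity.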

[16] = read-out: Urokinase-type plasminogen activator receptor (uPAR), PLAUR (gene 5329); experiment: BSK_4H_uPAR: BioMAP Diversity Plus: 4H Assay for Urokinase-type plasminogen activator receptor (uPAR) Biomarker Activity (AID 2283030); details: primary human endothelial cells (HUVEC); actives raise or lower the signal
In short: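 Primary human umbilical vein endothelial cells were exposed to chemical for 24 h before cell-surface uPAR was quantified by ELISA. Activity was fitted bidirectionally against the DMSO negative control baseline.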

[17] = read-out: Vascular endothelial growth factor receptor 2 (Homo sapiens) (UniProt P35968); experiment: BSK_4H_VEGFRII: BioMAP Diversity Plus: 4H Assay for Vascular endothelial growth factor receptor 2 (VEGFR2) Biomarker Activity (AID 2283031); details: primary human endothelial cells (HUVEC); actives raise or lower the signal
In short: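 Primary human umbilical vein endothelial cells in the BioMAP 4H system were dosed with test chemical, and 24 h later VEGFRII was measured by ELISA. Activity was fitted bidirectionally against DMSO as negative control and baseline.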

[18] = read-out: Human Leukocyte Antigen - DR isotype (HLADR), HLA-DRA (gene 3122); experiment: BSK_BE3C_HLADR: BioMAP Diversity Plus: BE3C Assay for Human Leukocyte Antigen - DR isotype (HLADR) Biomarker Activity (AID 2283032); details: primary human bronchial epithelial cells; actives raise or lower the signal
In short: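 BioMAP BE3C format: human bronchial epithelium, 24 h compound treatment, ELISA detection of HLA-DR, with bidirectional analysis relative to DMSO.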

Measured: AC50

E-selectin (Homo sapiens), sequence (P16581 whole entry, looked up): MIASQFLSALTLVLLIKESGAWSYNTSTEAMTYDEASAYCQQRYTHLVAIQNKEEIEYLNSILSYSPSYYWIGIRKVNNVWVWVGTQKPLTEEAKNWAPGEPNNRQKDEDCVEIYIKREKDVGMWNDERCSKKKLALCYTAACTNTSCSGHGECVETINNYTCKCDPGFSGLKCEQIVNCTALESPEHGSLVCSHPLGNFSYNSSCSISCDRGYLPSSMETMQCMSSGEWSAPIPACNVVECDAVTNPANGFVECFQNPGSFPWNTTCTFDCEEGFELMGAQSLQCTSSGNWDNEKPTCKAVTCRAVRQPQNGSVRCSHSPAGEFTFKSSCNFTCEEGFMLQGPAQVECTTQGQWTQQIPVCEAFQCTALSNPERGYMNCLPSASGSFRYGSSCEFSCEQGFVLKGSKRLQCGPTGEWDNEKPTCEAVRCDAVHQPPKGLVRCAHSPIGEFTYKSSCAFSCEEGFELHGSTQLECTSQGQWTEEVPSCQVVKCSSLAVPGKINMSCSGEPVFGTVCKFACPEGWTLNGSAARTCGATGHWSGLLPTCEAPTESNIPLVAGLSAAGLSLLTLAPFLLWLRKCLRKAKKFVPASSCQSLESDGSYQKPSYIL

CCCC(=O)O
inactive: all assays above

O=C(O)c1[nH]n(-c2ccc(S(=O)(=O)O)cc2)c(=O)c1N=Nc1ccc(S(=O)(=O)O)cc1
not listed: [17]
inactive: all other assays above

Cc1c(C)c2c(c(C)c1O)CCC(C)(COc1ccc(CC3SC(=O)NC3=O)cc1)O2 (stereo unspecified)
inactive: [8] | [15]
active: [1] 30.3 µM | [2] 29.3 µM | [3] 30.6 µM | [4] 9.95 µM | [6] 20 µM | [7] 34.2 µM | [9] 17.3 µM | [10] 33.9 µM | [12] 14 µM | [13] 23 µM | [14] 28.4 µM | [16] 28.6 µM | [18] 15.2 µM

O=C1NC(=O)C(c2ccccc2)(c2ccccc2)N1
not listed: [8] | [10] | [11]
inactive: all other assays above

CC(C)c1cccc(C(C)C)c1NC(=O)NS(=O)(=O)c1cc(C(C)(C)O)co1
not listed: [11] | [17]
inactive: all other assays above

COC(=O)CCC(=O)OC
not listed: [8] | [11] | [17]
inactive: all other assays above

Oc1ccc(O)cc1
active: [1] 13.8 µM | [5] 23.5 µM | [10] 2.96 µM | [12] 20 µM
inactive: all other assays above

CO[C@@H]1COCC[C@@H]1N[C@@H]1CC[C@@](C(=O)N2CCc3ncc(C(F)(F)F)cc3C2)(C(C)C)C1
not listed: [8]
inactive: all other assays above

COC(=O)CCCC(=O)OC
not listed: [17]
inactive: all other assays above

Cn1cnc2c1c(=O)[nH]c(=O)n2C
not listed: [8] | [11]
inactive: all other assays above

Cc1ccc(-c2cc(C(F)(F)F)nn2-c2ccc(S(N)(=O)=O)cc2)cc1
active: [1] 30 µM | [2] 33.3 µM | [3] 37.8 µM | [4] 27.8 µM | [5] 31 µM | [6] 32.7 µM | [9] 23.1 µM | [10] 31.7 µM | [11] 37.5 µM | [12] 25.8 µM | [13] 28 µM | [14] 35.7 µM | [15] 28.4 µM | [16] 20 µM | [18] 33.4 µM

OCC(CO)n1cnc(-c2ccc(F)cc2)c1-c1ccnc(Oc2ccccc2)n1
active: [3] 1.08 µM | [5] 0.254 µM | [6] 0.852 µM | [10] 0.594 µM | [15] 2.28 µM
not listed: [8]
inactive: all other assays above

CC(C)(C)c1ccccc1
inactive: all assays above

CN(C)C(=O)NC1(c2ccccc2)CCN(CC[C@@]2(c3ccc(F)c(F)c3)CN(C(=O)c3ccccc3)CCO2)CC1
not listed: [11]
inactive: all other assays above
